PubChem BioAssay (NCATS)
Inconclusive results are not listed. The source made the active and inactive calls. The call rests on the fitted dose curve. Bridge positions count the residues as written; N and C are the ends. Square brackets hold non-standard residues; d marks the D form. Peptide text beside a SMILES is read from it. hArg = N=C(N)NCCCC[C@H](N)C(=O)O; Mpa = O=C(O)CCS

What was measured:
[1] = Primary qHTS for inhibitors of SARS-S pseudo-typed particle cell entry (AID 1479145); conditions: SARS-S pseudotyped particle cell entry, luciferase reporter; series mostly up to 57.1 µM; further: nearly all actives have a fitted effect of over 45% in size
[2] = Primary qHTS for Huh7 cytotoxicity: counterscreen for inhibitors of MERS-S pseudotyped particle cell entry (AID 1479147); conditions: cell viability read-out; series mostly up to 57.1 µM
[3] = Primary qHTS for inhibitors of MERS-S pseudo-typed particle cell entry (AID 1479149); conditions: MERS-S pseudotyped particle entry, luciferase; series mostly up to 57.1 µM; further: nearly all actives have a fitted effect of over 60% in size
[4] = Primary qHTS for Vero E6 cytotoxicity: counterscreen for inhibitors of SARS-S pseudo-typed particle cell entry (AID 1479150); conditions: cell viability; series mostly up to 57.1 µM

Measured: Potency

Cc1cc(O)c(C(C)C)cc1Cl
inactive: all assays above

CCCc1cc(C(N)=S)ccn1
inactive: all assays above

CCC(=O)O[C@]1(C(=O)COC)[C@@H](C)C[C@H]2[C@@H]3CCC4=CC(=O)C=C[C@]4(C)C3(F)[C@@H](O)C[C@@]21C (some centres undefined)
inactive: all assays above

NC(=O)[C@@H]1CSSCCC(=O)N[C@@H](CCCCN=C(N)N)C(=O)NCC(=O)N[C@@H](CC(=O)O)C(=O)N[C@@H](Cc2c[nH]c3ccccc23)C(=O)N2CCC[C@H]2C(=O)N1 ([Mpa][hArg]GDWPC-NH2; disulfide 1-7)
inactive: all assays above

C/C(=C(/OCCOc1ccc(Cl)cc1)c1ccc(Cl)cc1Cl)n1ccnc1
inactive: all assays above

CCN(CC)CCNC(C(=O)OCCC(C)C)c1ccccc1 (centres undefined)
inactive: all assays above

N#Cc1cc(NC(=O)C(=O)O)c(Cl)c(NC(=O)C(=O)O)c1
inactive: all assays above

CCOc1ccc(NC(C)=O)cc1
inactive: all assays above

C#CCN(C)Cc1ccccc1
inactive: all assays above

CC(=C(CCOC(=O)C(C)C)SSC(CCOC(=O)C(C)C)=C(C)N(C=O)Cc1cnc(C)nc1N)N(C=O)Cc1cnc(C)nc1N
inactive: all assays above

NCC1CCC(C(=O)Oc2ccc(CCC(=O)O)cc2)CC1 (centres undefined)
inactive: all assays above

O=C1c2cccc(O)c2C(=O)c2c(O)cccc21
inactive: all assays above

CCCN(CCC)C(=O)C(CCC(=O)O)NC(=O)c1ccccc1 (centres undefined)
inactive: all assays above

O=C(O)CCC(=O)Nc1ccc(S(=O)(=O)Nc2nccs2)cc1
inactive: all assays above

COc1ccccc1N1CCN(CCCNc2cc(=O)n(C)c(=O)n2C)CC1
inactive: all assays above

CCN1CCCC(OC(=O)C(c2ccccc2)c2ccccc2)C1 (centres undefined)
inactive: all assays above

Cc1ccc(C(C)OC(=O)C2(C)CCC(C(=O)O)C2(C)C)cc1 (centres undefined)
inactive: all assays above

Cc1nnc(C(=O)NC(C)(C)c2nc(C(=O)NCc3ccc(F)cc3)c(O)c(=O)n2C)o1
inactive: all assays above

CC(C)=CCOc1ccc(/C=C/C(=O)c2ccc(OCC=C(C)C)cc2OCC(=O)O)cc1
inactive: all assays above

CCCn1cnc2c1c(=O)n(CCCCC(C)=O)c(=O)n2C
inactive: all assays above

CC(CNC1CCCCC1)OC(=O)c1ccccc1 (centres undefined)
inactive: all assays above

Cc1ccc2c(Cl)cc(Cl)c(O)c2n1
inactive: all assays above

C[N+](C)(C)CCOC(=O)CCC(=O)OCC[N+](C)(C)C
inactive: all assays above

Cc1c(C)c2c(c(C)c1OC(=O)CCC(=O)OCCO)CC[C@@](C)(CCC[C@H](C)CCC[C@H](C)CCCC(C)C)O2
inactive: all assays above

c1ccc([C@H]2CN3CCSC3=N2)cc1
inactive: all assays above

Cc1cccc(N(C)C(=S)Oc2ccc3ccccc3c2)c1
inactive: all assays above

Cc1ccc(Nc2c(F)cccc2Cl)c(CC(=O)O)c1
inactive: all assays above

COc1ccc(CN(CCN(C)C)c2ncccn2)cc1
inactive: all assays above

CCC(=O)Oc1ccc2c(c1)CC[C@@H]1[C@@H]2CC[C@@]2(C)[C@H]1C[C@@H](OC(=O)CC)[C@@H]2OC(=O)CC
inactive: all assays above

CN1CCCN=C1COC(=O)C(O)(c1ccccc1)C1CCCCC1 (centres undefined)
inactive: all assays above

CCCCC[C@H](O)C=C[C@H]1[C@H](O)CC(=O)[C@H]1CC=CCCCC(=O)O
inactive: all assays above

NS(=O)(=O)c1cc2c(cc1Cl)NC(C1CC3C=CC1C3)NS2(=O)=O (centres undefined)
inactive: all assays above

Brc1c(NC2=NCCN2)ccc2nccnc12
inactive: all assays above

CCOC(=O)c1ccc(NC(=O)CN2CCCCC2)cc1
inactive: all assays above

CC(C)(C)C(=O)OCOC(=O)[C@@H]1N2C(=O)[C@@H](NC(=O)[C@H](N)c3ccccc3)[C@H]2SC1(C)C
inactive: all assays above

CC(=O)N(CC(=O)N(C)C)c1ccccc1
inactive: all assays above

CCCCC/C=C\C/C=C\CCCCCCCC(=O)NC(C)c1ccccc1 (centres undefined)
inactive: all assays above

Oc1ccc(CCNCCCCCCNCCc2ccccc2)cc1O
inactive: all assays above

COC(=O)C1=C(C)NC(COC(N)=O)=C(C(=O)OC(C)C)C1c1cccc(Cl)c1Cl (centres undefined)
inactive: all assays above

Cc1c(F)cc2c(=O)c(C(=O)O)cn3c2c1CCC3C (centres undefined)
inactive: all assays above

C[C@]12CCC(=O)C=C1CC[C@@H]1[C@@H]2[C@@H](O)C[C@@]2(C)[C@H]1CC[C@]2(O)C(=O)CO
inactive: all assays above

CC(O)COc1ccccc1 (centres undefined)
inactive: all assays above

COc1cc(OC)cc(OC)c1
inactive: all assays above

C=Cc1c(C)c2cc3[nH]c(cc4nc(cc5nc(cc1[nH]2)C(C)=C5CCC(=O)O)C(CCC(=O)O)=C4C)c(C)c3C=C
inactive: all assays above

C[C@H](CCC(=O)O)[C@H]1CC[C@H]2[C@@H]3C(=O)C[C@@H]4CC(=O)CC[C@]4(C)[C@H]3CC(=O)[C@]12C
inactive: all assays above

CCN(CC)CC(=O)Nc1c(C)cccc1C(=O)OC
inactive: all assays above

Nc1ccc(C(=O)NCC(=O)O)cc1
inactive: all assays above

C#C[C@]1(OC(C)=O)CC[C@H]2[C@@H]3CCC4=C/C(=N/O)CC[C@@H]4[C@H]3CC[C@@]21CC
inactive: all assays above

CC(C)(C)NCC(O)COc1cccc2c1CCC(=O)N2 (centres undefined)
inactive: all assays above

Oc1ccc(C(O)CNCCCCCCNCC(O)c2ccc(O)c(O)c2)cc1O (centres undefined)
inactive: all assays above

CN(C)CCn1nnnc1SCC1=C(C(=O)O)N2C(=O)[C@@H](NC(=O)Cc3csc(N)n3)[C@H]2SC1
inactive: all assays above
